Test results reported in the OligoGym collection.

Biological target: SLC34A1
Assay: pooled miR-30 sensor sort-seq; sequence = guide strand
Conditions: shRNA
Further: reference of the scale not given here.

Sequence	sensor-assay potency score (higher = more potent)
TAGTCATGTGTACACGTGCAGA	-1.32
TTGAGCATCTTGACTAGGAGGA	0.961
TTAAAGCAGTCATGCACCGTGG	-0.651
TCCGTATTGATGACCTTCTGGA	-0.714
TTCAGGGAGTGCATCCAGCGAG	-0.619
TTGACTAGGAGGATGAGGCAGG	0.548
TCTGTGATGATCTTGAGCAGGT	0.374
TTGGAACCCAGTGTGAGCGGGT	0.313

Biological target: SLC35D2
Assay: as above
Conditions: shRNA

Sequence	sensor-assay potency score (higher = more potent)
TTGTGCTTGATAATCCACTTAT	-0.388
TAGACTAAAGACATGTCTGTTT	-0.123
TAGGATAAACACAACATTCTTC	0.0517
TAAACTGAAACAACTGGCCCTT	0.105
TTTCTTATCAAAATCAGGGAAG	-0.741
TTAGCTTGGACACATATAGTAT	-0.569
TTACTTGTGCTTGATAATCCAC	-0.229
TACATTTCTTGAGACTGCCATT	-1.38
TATAGTATCATTATGGTGGCTG	0.443
TAGCTGCACAGAACCGTGGAGT	-0.729
TTAACTAATTTTATTAGACTAA	-1.13
TAATAGCTGCACAGAACCGTGG	-0.868

Biological target: SLC38A11
Assay: as above
Conditions: shRNA

Sequence	sensor-assay potency score (higher = more potent)
TTTTATTGACCAAAGACTGGTA	-0.145
TTGAGTATTTGTAATAGCCATG	-1.21
TTTATCAATAAAACAAGGGAAA	-1.2
TTAAAGTAGAAAGTTGTGTTGT	0.823
TTGAGTTCTAGAACTATCCCGA	0.433
TTGTGTTGTCTGCTGAACATGA	-0.294
TAAACCTGTAGAGATGAGGGAG	0.481
TCTGCTGAACATGAGACTCTGA	0.182
TCAAGTATCCACATGTAGCAAA	-0.803
TTCTAGAGAACTGTAAACTAAG	-0.917
TACAACAATGTGGAAAACCGAT	-0.853
TAATTTTCAAATAAGTCCCCTT	0.231

Biological target: SLC39A12
Assay: as above
Conditions: shRNA

Sequence	sensor-assay potency score (higher = more potent)
TTGTCCCAGACAAACACCCTGG	-0.6
TTTTGATACAAGTACTTCTGGT	-0.57
TTGCTTGTCACTTAACTTGCTT	-0.0821
TGAAGAACAGATCTCTTCCTGA	0.419
TTTTTGATACAAGTACTTCTGG	0.0669
TGACACAAGATAGCAATCGTAG	-0.876
TTGTGTTTGAACATGAGTCATT	-0.725
TTGCAGTTGATTTTACTCCAAC	-1.11
